TROY signal inh: inhibitors of TROY-dependent NF-kB signaling | Q293 LMP1-TROYcd NF-kB luciferase reporter, 4 h | inhibition, % at 10 µM | actives 0.98% (n = 360,000);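 active = compounds whose plate-normalised and pattern-corrected inhibition of the luciferase reporter signal at the single screening dose is 50% or more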
KKLEB tox: CF airway cell cytotoxicity counter-screen; KKLEB CF airway cells viability, ATPlite luminescence, overnight; hits give low values; cells stimulated with P. aeruginosa culture filtrate; activity change (cytotoxicity), % at 5 µM; actives 0.36% (n = 360,000); AID 602141;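 active = corrected activity change at or below -50% at 5 µM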
CF NFkB inh: inhibitors of cystic fibrosis induced NF-kB | AID 588850 | actives 0.86% (n = 360,000) | inhibition, % at 5 µM | KKLEB NF-kB-GFP reporter, PAF-induced, GFP fluorescence overnight;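 active = at least 50% inhibition at 5 µM, scaled per plate between neutral and stimulator controls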;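 also: PAF is a Pseudomonas aeruginosa culture filtrate used as stimulus; plate controls were PAF-stimulated DMSO wells for no effect and unstimulated DMSO wells for full effect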
HIF-2a inh: blocks HIF-2a reporter activity; 786-0 RCC cells HIF-2a reporter, luciferase luminescence, overnight; inhibition, % at 18.8 µM; actives 0.72% (n = 360,000); AID 624352;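 active = inhibition of the luminescence signal of 40% or more relative to plate controls, in a single-dose primary screen at 18.75 µM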
TWEAK-Fn14 inh: TWEAK-Fn14 signaling inhibition. TWEAK-stimulated Fn14 reporter cells, luciferase luminescence, 8 h. inhibition, % at 10 µM. actives 2% (n = 360,000); in the data active = inhibition above about 50%
Peg3 promoter: reduces Peg3 promoter-driven luciferase expression in HeLa | actives 1.7% (n = 360,000) | inhibition, % at 20 µM | HeLa PEG-Prom luciferase reporter, luminescence, overnight;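 active = inhibition of at least 50% at 20 µM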
Numbers without * were called inactive. Compounds with a hit are over-represented: about 3.9% of the library has one in this group of screens.

How did CCOc1cc(N2CCOCC2)c(OCC)cc1NC(=O)CSc1nc(N)cc(=O)[nH]1 do in these assays?
TROY signal inh: -10; KKLEB tox: -3; CF NFkB inh: 4; HIF-2a inh: 7; TWEAK-Fn14 inh: 15; Peg3 promoter: 7

What do the screens show for `CCOc1ccc(NS(=O)(=O)c2cc(C(=O)N3CCN(C(C)=O)CC3)ccc2Cl)cc1`?
TROY signal inh: -1; KKLEB tox: 5; CF NFkB inh: 18; HIF-2a inh: 13; TWEAK-Fn14 inh: 89*; Peg3 promoter: 9

Results for COC(=O)c1ccccc1S(=O)(=O)NNC(=O)Nc1ccccc1 ?
TROY signal inh: 33; KKLEB tox: 8; CF NFkB inh: -34; HIF-2a inh: -2; TWEAK-Fn14 inh: 69*; Peg3 promoter: -2

Results for COc1cc(OC)c(N(C)S(=O)(=O)c2cccc(C(=O)NC3=NCCS3)c2)cc1Cl ?
TROY signal inh: 17; KKLEB tox: -6; CF NFkB inh: 3; HIF-2a inh: 19; TWEAK-Fn14 inh: -1; Peg3 promoter: 29

What do the screens show for `CCOC(=O)/C=C(\C)Sc1cc(=O)oc2ccccc12`?
TROY signal inh: 2; KKLEB tox: -34; CF NFkB inh: 37; HIF-2a inh: 3; TWEAK-Fn14 inh: 57*; Peg3 promoter: 13

How did NC(N)=N/N=C/c1cc([N+](=O)[O-])ccc1O do in these assays?
TROY signal inh: -33; KKLEB tox: -14; CF NFkB inh: 6; HIF-2a inh: -9; TWEAK-Fn14 inh: -4; Peg3 promoter: 0

What do the screens show for `CCCCOc1ccc(C)cc1CN(CCO)CCO`?
TROY signal inh: -6; KKLEB tox: -15; CF NFkB inh: 3; HIF-2a inh: 14; TWEAK-Fn14 inh: -18; Peg3 promoter: 1

Results for Cn1cccc1/C=N/NC(=O)c1sc2ccccc2c1Cl ?
KKLEB tox: 7; CF NFkB inh: -12; HIF-2a inh: -245; TWEAK-Fn14 inh: 51*; Peg3 promoter: -242

How did COC(=O)CNC(=O)CN1C(=O)N(c2ccccc2)C(N(O)C(=O)Nc2ccccc2)C1(C)C (centres undefined) do in these assays?
TROY signal inh: -9; KKLEB tox: -18; CF NFkB inh: 10; HIF-2a inh: -11; TWEAK-Fn14 inh: 81*; Peg3 promoter: 0

What do the screens show for `COc1ccc(-c2csc(/C(C#N)=C\c3ccc(OC)c([N+](=O)[O-])c3)n2)cc1`?
TROY signal inh: -10; KKLEB tox: -13; CF NFkB inh: -15; HIF-2a inh: 1; TWEAK-Fn14 inh: -32; Peg3 promoter: 6

What do the screens show for `Cn1c(CSCc2ccc(Cl)c(Cl)c2)nnc1SCC(=O)Nc1nccs1`?
TROY signal inh: 20; KKLEB tox: 6; CF NFkB inh: 13; HIF-2a inh: 13; TWEAK-Fn14 inh: 51*; Peg3 promoter: 30

Results for O=S(=O)(NC1CC1)c1ccc(Cl)cc1F ?
TROY signal inh: 2; KKLEB tox: 2; CF NFkB inh: 7; HIF-2a inh: 10; TWEAK-Fn14 inh: 99*; Peg3 promoter: 8

What do the screens show for `COc1ccc(/C=N/NC(=O)c2cccc(NC(C)=O)c2)c(OC)c1`?
TROY signal inh: -1; KKLEB tox: -6; CF NFkB inh: 2; HIF-2a inh: 0; TWEAK-Fn14 inh: 3; Peg3 promoter: 14

Results for COc1ccc(S(=O)(=O)N2CCCCCC2)cc1C(=O)OCC(=O)NC(C)(C)C ?
TROY signal inh: -2; KKLEB tox: 4; CF NFkB inh: -1; HIF-2a inh: 12; TWEAK-Fn14 inh: -8; Peg3 promoter: 5

Results for COc1ccc(S(=O)(=O)c2cnc3ccccc3n2)cc1 ?
TROY signal inh: -1; KKLEB tox: 0; CF NFkB inh: 16; HIF-2a inh: 11; TWEAK-Fn14 inh: 42; Peg3 promoter: 22

Results for Cc1ccc(-c2cc(C(=O)Nc3ccccc3C(N)=O)c3ccccc3n2)o1 ?
TROY signal inh: -10; KKLEB tox: -11; CF NFkB inh: -12; HIF-2a inh: 7; TWEAK-Fn14 inh: -16; Peg3 promoter: 52*

How did O=C(NCc1ccco1)/C(=C/c1ccccc1F)NC(=O)c1ccccc1 do in these assays?
TROY signal inh: 5; KKLEB tox: -3; CF NFkB inh: 9; HIF-2a inh: 2; TWEAK-Fn14 inh: -14; Peg3 promoter: 9

How did O=C(Nc1ccc(CN2CCOCC2)cc1)c1ccc(Br)o1 do in these assays?
TROY signal inh: -49; KKLEB tox: -6; CF NFkB inh: -15; HIF-2a inh: -153; TWEAK-Fn14 inh: 3; Peg3 promoter: -211

How did COc1ccc(-c2noc(CCCCC(=O)N3CCN(c4cc(C)ccc4C)CC3)n2)cc1 do in these assays?
TROY signal inh: 44; KKLEB tox: -4; CF NFkB inh: 23; HIF-2a inh: 13; TWEAK-Fn14 inh: 64*; Peg3 promoter: -7

Results for CCN1CCN(c2ccc(Nc3ccnc4ccccc34)cc2)CC1 ?
TROY signal inh: 12; KKLEB tox: -18; CF NFkB inh: 35; HIF-2a inh: 20; TWEAK-Fn14 inh: 6; Peg3 promoter: 61*

Results for CCOC(=O)CCC(=O)Nc1ncnc2c1C(c1ccccc1)c1c(ccc3ccccc13)O2 (centres undefined) ?
TROY signal inh: 12; KKLEB tox: -5; CF NFkB inh: 13; HIF-2a inh: 18; TWEAK-Fn14 inh: 27; Peg3 promoter: 28

What do the screens show for `Cc1cc(C(=O)COc2ccc(C#N)cc2)c(C)n1-c1ccc2c(c1)OCO2`?
TROY signal inh: 1; KKLEB tox: 0; CF NFkB inh: -7; HIF-2a inh: -26; TWEAK-Fn14 inh: 89*; Peg3 promoter: -8

What do the screens show for `CC1(Cc2cccc(F)c2)C(=O)Nc2ccc(S(=O)(=O)NC3CCCCC3)cc21` (centres undefined)?
TROY signal inh: 5; KKLEB tox: -8; CF NFkB inh: 7; HIF-2a inh: 21; TWEAK-Fn14 inh: 15; Peg3 promoter: 33

What do the screens show for `O=C(O)/C=C/C(=O)Nc1ccccc1C(=O)OCC(=O)c1ccc2c(c1)OCCO2`?
TROY signal inh: 53*; KKLEB tox: -3; CF NFkB inh: 1; HIF-2a inh: -80; TWEAK-Fn14 inh: 31; Peg3 promoter: -85

Results for Cc1cccc(NC(=O)CN2CCN(CC(=O)Nc3cccc(C)c3)CC2)c1 ?
TROY signal inh: -14; KKLEB tox: -55*; CF NFkB inh: 46; HIF-2a inh: 0; TWEAK-Fn14 inh: 8; Peg3 promoter: 14

What do the screens show for `Cc1ccc(C(=O)Cn2cnc3ccccc3c2=O)cc1C`?
KKLEB tox: 5; CF NFkB inh: 17; HIF-2a inh: -162; TWEAK-Fn14 inh: 6; Peg3 promoter: -267

How did Clc1ccc(OCc2cc(-c3ccccc3)no2)c(Cl)c1 do in these assays?
TROY signal inh: 50; KKLEB tox: 9; CF NFkB inh: -9; HIF-2a inh: -127; TWEAK-Fn14 inh: 62*; Peg3 promoter: -106
